Assay results: the supplement of paper PMC12067926

Assays:
Test in all cases: relative growth (AUC of 72 h growth curve relative to DMSO control, dAUC) (ratio); higher = more growth (less inhibition), active = hit call of the paper
Details in all cases: 20 µM;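 active = growth AUC significantly below the DMSO wells by Dunnett test; inactive = the rest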
[1] = tested on: Community 7
Summary of the method: (§1)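 Growth was followed as A600, read hourly for 72 h on a plate reader after brief shaking. Isolates from Icelandic stream sediments and Silwood Park soil, and whole sediment communities, were first grown to carrying capacity in Luria–Bertani medium and then diluted 1:100 into 96-well plates with each chemical at 20 µM (1% DMSO). Relative growth (dAUC) is the spline-integrated area under the curve scaled to the mean of the DMSO controls, and the values are averages of three biological replicates.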

[2] = tested on: Community 8
Summary of the method: as §1

[3] = tested on: Community 9
Summary of the method: as §1

[4] = tested on: Flavobacterium 1 (Flavobacterium glaciei)
Summary of the method: as §1

[5] = tested on: Flavobacterium 2 (Flavobacterium succinicans)
Summary of the method: as §1

[6] = tested on: Hymenobacter 1 (Hymenobacter glaciei)
Summary of the method: as §1

[7] = tested on: Microbacterium 1 (Microbacterium arborescens)
Summary of the method: as §1

[8] = tested on: Neobacillus 1 (Neobacillus soli)
Summary of the method: as §1

[9] = tested on: Oryzobacter 1 (Oryzobacter terrae)
Summary of the method: as §1

[10] = tested on: Paenibacillus 1 (Paenibacillus castaneae)
Summary of the method: as §1

[11] = tested on: Prolinoborus 1 (Prolinoborus fasciculus)
Summary of the method: as §1

[12] = tested on: Pseudomonas 1 (Pseudomonas baetica)
Summary of the method: as §1

[13] = tested on: Pseudomonas 2 (Pseudomonas vancouverensis)
Summary of the method: as §1

[14] = tested on: Pseudomonas 3 (Pseudomonas mandelii)
Summary of the method: as §1

[15] = tested on: Pseudomonas 4 (Pseudomonas peli)
Summary of the method: as §1

[16] = tested on: Pseudomonas 5 (Pseudomonas baetica)
Summary of the method: as §1

[17] = tested on: Pseudomonas 6 (Pseudomonas sp.)
Summary of the method: as §1

[18] = tested on: Rhizobium 1 (Rhizobium herbae)
Summary of the method: as §1

[19] = tested on: Serratia 1 (Serratia sp. 2015-2462-01)
Summary of the method: as §1

[20] = tested on: Sphingomonas 2 (Sphingomonas sp.)
Summary of the method: as §1

Measured: relative growth

CO/C=C(/C(=O)OC)c1ccccc1Oc1cc(Oc2ccccc2C#N)ncn1
inactive: [1] 0.834 | [2] 1.03 | [3] 1.04 | [4] 1.09 | [5] 0.99 | [6] 1.03 | [7] 0.975 | [8] 1.01 | [9] 1.13 | [10] 1.01 | [11] 0.973 | [12] 1.07 | [13] 1.02 | [14] 1.06 | [15] 1.03 | [16] 1.03 | [17] 1.08 | [18] 0.967 | [19] 0.967 | [20] 1.09

CCNc1nc(Cl)nc(NC(C)C)n1
inactive: [1] 1.01 | [2] 1.01 | [3] 1 | [4] 1.05 | [5] 0.972 | [6] 1.06 | [7] 1.02 | [8] 1.03 | [9] 0.998 | [10] 1.01 | [11] 0.944 | [12] 0.917 | [13] 0.95 | [14] 0.996 | [15] 0.956 | [16] 1.01 | [17] 0.945 | [18] 0.995 | [19] 0.928 | [20] 1.02

CCC(CC)Nc1c([N+](=O)[O-])cc(C)c(C)c1[N+](=O)[O-]
inactive: [1] 1.03 | [2] 1.02 | [3] 0.884 | [4] 1.03 | [5] 0.957 | [6] 0.926 | [7] 1.04 | [8] 0.918 | [9] 1.1 | [10] 0.933 | [11] 0.939 | [12] 1.13 | [13] 0.981 | [14] 1.03 | [15] 0.949 | [16] 1.05 | [17] 1.04 | [18] 0.957 | [19] 0.929 | [20] 0.998

CCOP(=S)(OCC)Oc1nc(Cl)c(Cl)cc1Cl
inactive: [1] 0.998 | [2] 1.02 | [3] 1.06 | [4] 1.05 | [5] 0.996 | [6] 1.07 | [7] 0.991 | [8] 1.07 | [9] 1.04 | [10] 1.04 | [11] 0.989 | [12] 1.04 | [13] 1.01 | [14] 1.05 | [15] 0.991 | [16] 1.06 | [17] 1.08 | [18] 0.929 | [19] 0.993 | [20] 1.07

O=C(O)COc1ccc(Cl)cc1Cl
inactive: [1] 1.08 | [2] 0.972 | [3] 1.03 | [4] 0.966 | [5] 1.02 | [6] 1.07 | [7] 1.02 | [8] 1 | [9] 0.964 | [10] 1.01 | [11] 1.01 | [12] 0.923 | [13] 0.971 | [14] 1.04 | [15] 1.01 | [16] 0.997 | [17] 1.07 | [18] 1.03 | [19] 0.96 | [20] 1.04

CC(C)N(C(=O)COc1nnc(C(F)(F)F)s1)c1ccc(F)cc1
inactive: [1] 1.13 | [2] 1.02 | [3] 0.986 | [4] 1.01 | [5] 0.927 | [6] 0.849 | [7] 1.04 | [8] 0.965 | [9] 1.16 | [10] 0.899 | [11] 0.963 | [12] 1.07 | [13] 1.03 | [14] 1.07 | [15] 0.983 | [16] 1.01 | [17] 1.1 | [18] 1.02 | [19] 0.984 | [20] 1.09

OC(Cc1ccccc1Cl)(Cn1nc[nH]c1=S)C1(Cl)CC1 (stereo not given)
inactive: [1] 0.968 | [2] 1.03 | [3] 1.02 | [4] 1.09 | [5] 1 | [6] 1.01 | [7] 0.958 | [8] 1.05 | [9] 0.894 | [10] 1.01 | [11] 1.02 | [12] 1.02 | [13] 0.995 | [14] 1.01 | [15] 1 | [16] 0.995 | [17] 0.982 | [18] 1.07 | [19] 1.05 | [20] 0.981

COc1cc(OC)nc(NC(=O)NS(=O)(=O)c2ncccc2C(=O)N(C)C)n1
inactive: [1] 1.02 | [2] 1.07 | [3] 1.08 | [4] 1.12 | [5] 1.08 | [6] 1.16 | [7] 1.04 | [8] 1.1 | [9] 0.98 | [10] 1.08 | [11] 0.999 | [12] 0.988 | [13] 1 | [14] 1.01 | [15] 0.993 | [16] 0.996 | [17] 0.943 | [18] 0.992 | [19] 1 | [20] 1
